Shown are actives, neighbours in structure and some others; about 4.1% of the full set was active somewhere.
CASP6 VEID inh – blocks human caspase-6 cleavage activity; P55212; inhibition, % at 12.5 µM; actives 0.53% (n = 350,000); purified caspase-6, Z-VEID-R110 cleavage fluorescence;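 active means mean inhibition across replicates at least about 35%, with every replicate also reaching that limit, limit read from the data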;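 further: 0% = median of neutral control wells and 100% = no fluorescence left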
Target sequence (P55212 24-179 limits assumed): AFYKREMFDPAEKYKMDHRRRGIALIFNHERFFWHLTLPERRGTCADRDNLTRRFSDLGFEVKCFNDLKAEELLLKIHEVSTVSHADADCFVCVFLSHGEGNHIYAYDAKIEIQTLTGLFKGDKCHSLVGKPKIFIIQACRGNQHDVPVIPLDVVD
Target sequence (P55212 194-293 limits assumed): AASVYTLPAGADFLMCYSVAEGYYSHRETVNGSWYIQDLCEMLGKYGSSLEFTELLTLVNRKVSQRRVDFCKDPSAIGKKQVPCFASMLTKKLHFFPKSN
HIV Env fusion – HIV envelope-mediated fusion inhibition | HeLa-JRFL Env/CEM21 cell fusion, luciferase | inhibition, % at 12.3 µM | actives 1.1% (n = 360,000) | AID 651610;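 active means mean replicate inhibition score of at least 50 and every replicate individually at or above 50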;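 further: 0% = plate neutral controls and 100% = maraviroc near 300 nM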
NSD2 inh – inhibitors of human histone methyltransferase NSD2. O96028. NSD2 peptide methylation, AlphaScreen, 120 min. inhibition, % at 12.5 µM. actives 0.54% (n = 310,000); in the data active means inhibition above about 50%
F508del corr – CFTR F508del correction in bronchial cells; CFBE cells, YFP halide quenching; stimulated with forskolin plus potentiator P3; % fluorescence drop versus neutral controls; activity (quench increase), % at 7.58 µM; actives 0.36% (n = 350,000); AID 720511;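 active means mean added fluorescence quench of at least 8% versus neutral control, with both replicates also reaching 8%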;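 further: cells transiently co-express mutant CFTR-F508del with the halide-sensitive YFP; corrector assay measuring rescue of mutant channel to the surface after 24 h compound exposure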
PglD inh – inhibitors of Campylobacter jejuni PglD acetyltransferase; AID 602405; purified PglD enzyme, DTNB colorimetric CoA detection; actives 0.098% (n = 360,000); inhibition, % at 12.5 µM; in the data active means inhibition above about 16%, passing the limit was not always enough
ALR inh – blocks human ALR sulfhydryl oxidase activity; P55789; purified ALR, DTT oxidation, H2O2 HRP-luminol luminescence; inhibition, % (concentration not given with the values); actives 3.8% (n = 290,000); AID 485317;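 active means mean replicate inhibition above about 79%, with every replicate also reaching it, limit read from the data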
Target sequence (P55789 whole entry, looked up): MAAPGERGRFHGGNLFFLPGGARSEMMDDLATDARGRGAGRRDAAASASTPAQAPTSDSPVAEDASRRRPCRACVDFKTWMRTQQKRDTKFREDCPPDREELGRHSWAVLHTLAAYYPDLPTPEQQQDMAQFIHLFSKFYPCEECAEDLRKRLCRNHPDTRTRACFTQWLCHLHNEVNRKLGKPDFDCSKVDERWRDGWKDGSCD
* hit, by the source's call; x = no result given; [ ] = remark or other dose.

SMILES | CASP6 VEID inh | HIV Env fusion | NSD2 inh | F508del corr | PglD inh | ALR inh
CCOC(=O)[C@]12Cc3ccc(C)cc3[C@H]1N(C1CCCCC1)C(=O)c1ccccc12 | x | 16.1 | x | -3.1 | x | x
O=C(Cc1ccccc1)N1C[C@H]2[C@@H](c3ccccc31)[C@H](CO)N2Cc1ccccc1 | 0.7 | x | x | 1.6 | 0.8 | x
O=C1CC=C2C3CC4N(CCC45c4cc(O)c(O)cc4N1C25)CC3=CCBr (centres undefined) | 6.6 | -6.9 | 107.0* | 0.0 | x | x
CC1=CC2OC3CC4OC(=O)C=CC=CC(C(C)O)OCC(O)C5(C)OC5C(=O)OCC2(CC1O)C4(C)C31CO1 (centres undefined) | 0.4 | 72.7* | 0.4 | -0.6 | x | x
Cc1ccc(/C=C2\C(=O)NC(=O)N(CCc3ccc(F)cc3)C2=O)s1 | 2.8 | -29.6 | 1.5 | -2.6 | x | 95.8*
O=C(Cc1ccccn1)N1CC2(C1)[C@H](c1ccccc1)[C@H](CO)N2Cc1ccccn1 | 0.3 | x | x | -5.2 | x | x
NC(N)=N/N=C/c1ccc(N(c2ccccc2)c2ccccc2)cc1 | 63.1* | 8.9 | -55.5 | -2.3 | -6.3 | 93.7*
C/C(=N\Nc1ccccc1)c1c(O)n(C)c(=O)n(C)c1=O | 1.4 | 15.9 | 0.1 | x | -0.9 | 99.2*
COC(=O)[C@@H]1[C@@H](CO)[C@@H]2Cn3c(ccc(-c4ccccc4F)c3=O)[C@H]1N2C(=O)C1CCC1 | 0.5 | x | x | 3.6 | -2.7 | x
C/C(=N\NC(=O)c1ccccc1O)c1c(O)n(Cc2ccccc2)c(=O)[nH]c1=O | 11.5 | 6.3 | -10.9 | -2.2 | -5.9 | 14.0
Cc1cccc(S(=O)(=O)N2[C@@H]3Cn4c(ccc(-c5ccncc5)c4=O)[C@H]2[C@@H](C(=O)O)[C@@H]3CO)c1 | 4.4 | x | x | 1.5 | -1.0 | x
CN1CCc2nc(SCc3cccc(Br)c3)c(C#N)cc2C1 | -0.8 | 20.9 | 1.6 | 0.0 | x | 98.9*
COC(=O)[C@H]1[C@H](CO)[C@H]2Cn3c(ccc(-c4ccc(F)cc4)c3=O)[C@@H]1N2Cc1ccccc1 | 1.3 | x | x | -1.2 | -4.0 | x
O=C(Cc1ccccn1)N1CCCCN2[C@H](CO)[C@H](c3ccc(C#Cc4ccccc4)cc3)[C@H]2C1 | -11.3 | x | x | -2.3 | -0.1 | x
C/C(=N\Nc1ccccc1)c1c(O)n(-c2ccccc2)c(=O)[nH]c1=O | 1.8 | -3.6 | -0.6 | -1.2 | 1.9 | 98.5*
O=C(O)[C@@H]1[C@@H](CO)[C@@H]2Cn3c(ccc(-c4ccccc4)c3=O)[C@H]1N2S(=O)(=O)c1ccccc1F | 0.2 | x | x | -0.5 | -0.3 | x
CC1CCOC(=O)C=CC=CC(=O)OC2CC3OC4C5OC5(C)C(O)CC4(COC(=O)C1O)C2(C)C31CO1 (centres undefined) | -1.8 | 59.0* | -1.0 | -9.5 | x | x
Cc1ccc(-c2ccc(=O)n(CC(=O)N3CCC4(CC3)OCCO4)n2)cc1 | -0.1 | 0.1 | -1.7 | 0.8 | -1.1 | -4.6
Cc1ccsc1/C=C1\C(=O)NC(=S)N(C)C1=O | 4.9 | -7.7 | 1.7 | -0.7 | -1.1 | 17.4
COc1ccc(Cc2nccc3cc(OC)c(OC)cc23)cc1OC | 53.9* | 57.0* | x | 1.8 | -6.7 | -27.1
C/C=C/c1ccc([C@@H]2[C@@H](CO)N3CCCCN(C(=O)Cc4cccnc4)C[C@@H]23)cc1 | 1.2 | x | x | 0.4 | 1.3 | x
CCOC(=O)[C@]12Cc3ccc(C)cc3[C@H]1N(C1CCCCC1)C(=O)c1cc(OC)ccc12 | x | -14.5 | x | 20.0* | x | x
CCOC(=O)C1=Nc2ccccc2/C1=C\c1c(O)n(C)c(=O)n(C)c1=O | 1.8 | -12.6 | 17.0 | 0.7 | -0.8 | 97.9*
CC(C)(O)/C=C/C(=O)C(C)(O)C1C(O)CC2(C)C3CC=C4C(C=C(O)C(=O)C4(C)C)C3(C)C(=O)CC12C (centres undefined) | 8.1 | 80.9* | 9.2 | -13.1 | x | x
CCC(CO)NC(=O)C1C=C2c3cccc4[nH]cc(c34)CC2N(C)C1 (centres undefined) | 48.5* | x | x | -1.3 | -2.0 | x
SMILES | CASP6 VEID inh | HIV Env fusion | NSD2 inh | F508del corr | PglD inh | ALR inh
O=C(Cc1cccnc1)N1CCCCN2[C@H](CO)[C@@H](c3ccc(C#CC4CC4)cc3)[C@H]2C1 | -1.1 | x | x | -3.5 | 5.5 | x
O=C(O)[C@@H]1[C@@H](CO)[C@@H]2Cn3c(ccc(-c4ccccc4)c3=O)[C@H]1N2C(=O)C1CCCCC1 | 2.4 | x | x | -1.5 | -50.1 | x
Cc1ccc2c(c1)=NC(=O)/C(=C/c1c(O)[nH]c(=O)[nH]c1=O)C=2 | 4.0 | 6.6 | x | 3.6 | -3.7 | 9.0
COC(=O)[C@H]1[C@H](CO)[C@H]2Cn3c(ccc(C4=CCCCC4)c3=O)[C@@H]1N2CC1CC1 | 2.3 | x | x | x | 4.3 | x
O=C(O)[C@@H]1[C@@H](CO)[C@@H]2Cn3c(ccc(C4=CCCC4)c3=O)[C@H]1N2C(=O)Cc1ccccn1 | 2.9 | x | x | 0.7 | 0.7 | x
Cc1ccc(/C=C2/C(=O)NC(=O)N(CCc3ccc(F)cc3)C2=O)s1 | x | -10.2 | 8.8 | x | 5.2 | 28.7
Cc1ccc(/C=C2/C(=O)NC(=O)N(CC3CCCO3)C2=O)s1 (centres undefined) | 27.8 | -31.0 | 1.5 | x | x | 97.5*
COC(=O)[C@H]1[C@H](CO)[C@H]2Cn3c(ccc(-c4cccc(OC)c4)c3=O)[C@@H]1N2C(=O)c1cnccn1 | 2.2 | x | x | 1.6 | -2.6 | x
CCCN1CCc2cccc3c2[C@H]1Cc1ccc(O)c(O)c1-3 | x | x | x | x | 10.4 | 98.8*
O=C(O)[C@H]1[C@H](CO)[C@H]2Cn3c(ccc(-c4ccc(F)cc4)c3=O)[C@@H]1N2CC1CCCCC1 | 1.9 | -3.9[16.7 µM] | x | x | 2.0 | x
CC(=O)O[C@H]1C[C@@H]2OC3C=C(C)CCC3(C)[C@@]1(C)[C@@]21CO1 (some centres undefined) | 0.1 | 71.6* | -3.4 | -0.4 | x | x
COC1/C=C/C=C(\C)Cc2cc(O)c(Cl)c(c2)N(C)C(=O)CC(OC(=O)C(C)C)C2(C)OC2C(C)C2CC1(O)NC(=O)O2 (centres undefined) | 3.6 | 56.3* | -5.3 | -2.4 | x | x
Cc1ccc(-c2nc(CS(=O)CC(=O)N3CCC4(CC3)OCCO4)c(C)o2)cc1 (centres undefined) | x | -4.4 | 15.0 | x | -2.2 | 99.2*
O=C(Cc1ccccc1)Oc1cccc(N2C(=O)CCC2=O)c1 | x | x | -0.2 | x | 2.9 | -8.5
O=P(Oc1ccc(-c2ccccc2)cc1)(N1CC1)N1CC1 | -13.3 | x | -2.3 | 9.9* | -3.0 | x
Cc1ccc(C(=O)N[C@@H](C)CN2C3=NC[C@@H](Cc4ccccc4)N3C[C@H]2Cc2ccc(O)cc2)cc1Br | 0.1 | 75.3* | x | 2.9 | x | -6.2
O=C(Cc1ccccn1)N1CC2(C1)[C@H](c1ccccc1)[C@@H](CO)N2Cc1ccccn1 | -1.3 | x | x | 1.6 | x | x
CC[C@@H](CO)NC(=O)[C@@H]1C=C2c3cccc4[nH]cc(c34)C[C@H]2N(C)C1 | 62.0* | -106.8 | x | -18.7 | -3.5 | x
C/C=C/c1ccc(C2[C@@H]3CN(C(=O)C4CC4)C[C@H]2N3)cc1 (some centres undefined) | -2.0 | x | x | 0.1 | x | x
CC(O)C1C=CC=CC(=O)OC2CC3OC4C5OC5(C)C(O)CC4(COC(=O)C(O)C(C)CCO1)C2(C)C31CO1 (centres undefined) | 2.1 | 69.7* | -1.8 | -7.3 | x | x
CC(C)C[C@H]1C(=O)N2CCC[C@H]2[C@]2(O)O[C@](NC(=O)[C@@H]3C=C4c5cccc6[nH]cc(c56)C[C@H]4N(C)C3)(C(C)C)C(=O)N12 | x | x | x | x | -3.5 | -62.2
O=C1C2CCN(CC2)C1Cc1ccccc1O (centres undefined) | x | x | 0.8 | x | x | 13.6
COC(=O)[C@@H]1[C@@H](CO)[C@@H]2Cn3c(ccc(-c4cccnc4)c3=O)[C@H]1N2S(=O)(=O)c1ccccc1F | -0.8 | x | x | 0.5 | 0.1 | x
